# Laboratory results as given in paper PMC5515408, “Sequence-specific DNA binding by MYC/MAX to low-affinity non-E-box motifs”.
# Over roughly 4,500 sequences, “log2 normalized fluorescence” has its median near -0.34; the highest 2% begin near 3.3. The full list was thinned out, with the highest values kept by preference.
# Biological target: MAX:MAX (p21) (human, UniProt P61244-2 1-151)
# Test: protein-binding microarray (anti-MAX antibody); PBM: 15 mM Tris-HCl pH 7.5, 100 mM KCl, 0.075% NP40, 7.5 mM beta-mercaptoethanol, 375 ng/ul BSA, 8 ng/ul poly(dA-dT):(dA-dT), 550 ng complex, 60 min, room tempe; high values mean tight binding
# Settings: protein: recombinant; tags: 6xHis; chain copies: 2; label: 3' end of printed strand (linker) attached to glass slide; dsDNA, one strand shown
# Summary of the method: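 Recombinant His-tagged human MYC:MAX or MAX:MAX dimers (550 ng, expressed in E. coli) were incubated for 60 min at room temperature in Tris-KCl buffer, pH 7.5, with NP40, BSA and poly(dA-dT) competitor. The custom Agilent glass array held ~5000 unique 12-nt sequences, each spotted in triplicate and made double-stranded by primer extension. Bound protein was detected with anti-MAX and secondary antibodies and scanned at 543 nm. Binding is reported as log2 normalized fluorescence.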
# Sequence of MAX:MAX (p21) (P61244 other isoform, or with tags, fused parts or gaps): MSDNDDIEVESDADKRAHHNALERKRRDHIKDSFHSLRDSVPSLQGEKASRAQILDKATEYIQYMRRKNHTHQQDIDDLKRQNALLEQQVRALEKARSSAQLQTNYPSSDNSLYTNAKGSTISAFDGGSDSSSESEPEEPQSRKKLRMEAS
row,Sequence,binding signal
1,CCGGCTAACACGTGCTTTTAATAGCTAAGATTACTATATCGACG,3.33 log2 normalized fluorescence
2,CCGGCTGACACGTGAAGTTAATAGCTAAGATTACTATATCGACG,3.15 log2 normalized fluorescence
3,CCGGCTGAGTCCTCGTATTAATAGCTAAGATTACTATATCGACG,-0.692 log2 normalized fluorescence
4,CCGGCAGACACGAGGTTTTAATAGCTAAGATTACTATATCGACG,3.03 log2 normalized fluorescence
5,CCGGCTGACACGTTGTTTTAATAGCTAAGATTACTATATCGACG,3.22 log2 normalized fluorescence
6,CCGGCTGCCACGTGCTTTTAATAGCTAAGATTACTATATCGACG,3.14 log2 normalized fluorescence
7,CCGGCTCGGACGTGGTATTAATAGCTAAGATTACTATATCGACG,1.17 log2 normalized fluorescence
8,CCGGCTTACACGTGGTATTAATAGCTAAGATTACTATATCGACG,3.3 log2 normalized fluorescence
9,CCGGCTTCCACGTGGTATTAATAGCTAAGATTACTATATCGACG,3.13 log2 normalized fluorescence
10,CCGGCTGCCACGACGTATTAATAGCTAAGATTACTATATCGACG,1.79 log2 normalized fluorescence
11,CCGGCTCACACGTGGTTTTAATAGCTAAGATTACTATATCGACG,3.32 log2 normalized fluorescence
12,CCGGCTGACGTGTCGTATTAATAGCTAAGATTACTATATCGACG,1.07 log2 normalized fluorescence
13,CCGGCATAGTATACAATTTAATAGCTAAGATTACTATATCGACG,0.0214 log2 normalized fluorescence
14,CCGGCTATCACGTGGGATTAATAGCTAAGATTACTATATCGACG,3.05 log2 normalized fluorescence
15,CCGGCTGACATCCCGTATTAATAGCTAAGATTACTATATCGACG,0.192 log2 normalized fluorescence
16,CCGGCCGACACATGGTTTTAATAGCTAAGATTACTATATCGACG,3.32 log2 normalized fluorescence
17,CCGGCAAACACGTTGTATTAATAGCTAAGATTACTATATCGACG,3.31 log2 normalized fluorescence
18,CCGGCTGAGAGCGTGTATTAATAGCTAAGATTACTATATCGACG,2.11 log2 normalized fluorescence
19,CCGGCGGACACGAGGTATTAATAGCTAAGATTACTATATCGACG,3.32 log2 normalized fluorescence
20,CCGGCTGAAACTTGGTATTAATAGCTAAGATTACTATATCGACG,-0.705 log2 normalized fluorescence
21,CCGGCTGGCACGAGGTTTTAATAGCTAAGATTACTATATCGACG,3.28 log2 normalized fluorescence
22,CCGGCTGAGGGGGAGTATTAATAGCTAAGATTACTATATCGACG,1.48 log2 normalized fluorescence
23,CCGGCTGACACGTGGGCTTAATAGCTAAGATTACTATATCGACG,3.35 log2 normalized fluorescence
24,CCGGCTGACTGGATGTATTAATAGCTAAGATTACTATATCGACG,-0.202 log2 normalized fluorescence
25,CCGGCTGAAACTCGGTATTAATAGCTAAGATTACTATATCGACG,-0.697 log2 normalized fluorescence

row,Sequence,binding signal
1,CCGGCTGACACTACGTATTAATAGCTAAGATTACTATATCGACG,-0.11 log2 normalized fluorescence
2,CCGGCAGACACGTGTTATTAATAGCTAAGATTACTATATCGACG,3.42 log2 normalized fluorescence
3,CCGGCTGAGGCCATGTATTAATAGCTAAGATTACTATATCGACG,0.0723 log2 normalized fluorescence
4,CCGGCTGACACGTGACATTAATAGCTAAGATTACTATATCGACG,3.44 log2 normalized fluorescence
5,CCGGCTAACACGTGGAATTAATAGCTAAGATTACTATATCGACG,3.35 log2 normalized fluorescence
6,CCGGCTGATATTGCGTATTAATAGCTAAGATTACTATATCGACG,-0.611 log2 normalized fluorescence
7,CCGGCTGACACGGGTTTTTAATAGCTAAGATTACTATATCGACG,2.09 log2 normalized fluorescence
8,CCGGCTGACACTTGGTTTTAATAGCTAAGATTACTATATCGACG,0.395 log2 normalized fluorescence
9,CCGGCTGATAGGAGGTATTAATAGCTAAGATTACTATATCGACG,-0.743 log2 normalized fluorescence
10,CCGGCTGATACATAGTATTAATAGCTAAGATTACTATATCGACG,-0.533 log2 normalized fluorescence
11,CCGGCTGACCGCCGGTATTAATAGCTAAGATTACTATATCGACG,-0.241 log2 normalized fluorescence
12,CCGGCGTTCACGTGGTATTAATAGCTAAGATTACTATATCGACG,3.37 log2 normalized fluorescence
13,CCGGCTGAATCCCAGTATTAATAGCTAAGATTACTATATCGACG,-0.681 log2 normalized fluorescence
14,CCGGCTGACATTTGGTGTTAATAGCTAAGATTACTATATCGACG,-0.316 log2 normalized fluorescence
15,CCGGCTGGCACCTGGTTTTAATAGCTAAGATTACTATATCGACG,1.82 log2 normalized fluorescence
16,CCGGCTGACACGTCGTTTTAATAGCTAAGATTACTATATCGACG,1.92 log2 normalized fluorescence
17,CCGGCTGATGCCGCGTATTAATAGCTAAGATTACTATATCGACG,0.00246 log2 normalized fluorescence
18,CCGGCAGACACGTGATATTAATAGCTAAGATTACTATATCGACG,3.29 log2 normalized fluorescence
19,CCGGCTGACTCGTGCTATTAATAGCTAAGATTACTATATCGACG,3.13 log2 normalized fluorescence
20,CCGGCTGACCATCTGTATTAATAGCTAAGATTACTATATCGACG,1.1 log2 normalized fluorescence
21,CCGGCTGATACGCCGTATTAATAGCTAAGATTACTATATCGACG,-0.497 log2 normalized fluorescence
22,CCGGCTGACAACACGTATTAATAGCTAAGATTACTATATCGACG,0.856 log2 normalized fluorescence
23,CCGGCTCACACGTTTTATTAATAGCTAAGATTACTATATCGACG,3.25 log2 normalized fluorescence
24,CCGGCTGACACGTGTTGTTAATAGCTAAGATTACTATATCGACG,3.32 log2 normalized fluorescence
25,CCGGCAGACACTTTGTATTAATAGCTAAGATTACTATATCGACG,0.324 log2 normalized fluorescence

row,Sequence,binding signal
1,CCGGCTGAACTACCGTATTAATAGCTAAGATTACTATATCGACG,-0.334 log2 normalized fluorescence
2,CCGGCCCACACGTGGTATTAATAGCTAAGATTACTATATCGACG,2.95 log2 normalized fluorescence
3,CCGGCTGAACGCTGGTATTAATAGCTAAGATTACTATATCGACG,0.233 log2 normalized fluorescence
4,CCGGCTGACGGCCCGTATTAATAGCTAAGATTACTATATCGACG,-0.704 log2 normalized fluorescence
5,CCGGCTGACACGTGGCTTTAATAGCTAAGATTACTATATCGACG,3.04 log2 normalized fluorescence
6,CCGGCTGACACGTGTCTTTAATAGCTAAGATTACTATATCGACG,3.41 log2 normalized fluorescence
7,CCGGCTCACACGCGGTTTTAATAGCTAAGATTACTATATCGACG,3.17 log2 normalized fluorescence
8,CCGGCTGACCGGTAGTATTAATAGCTAAGATTACTATATCGACG,-0.573 log2 normalized fluorescence
9,CCGGCTGACACGAGGTATTAATAGCTAAGATTACTATATCGACG,3.08 log2 normalized fluorescence
10,CCGGCTGGCGCATGGTATTAATAGCTAAGATTACTATATCGACG,3.17 log2 normalized fluorescence
11,CCGGCTGAGTCACTGTATTAATAGCTAAGATTACTATATCGACG,-0.498 log2 normalized fluorescence
12,CCGGCGACCACGTGGTATTAATAGCTAAGATTACTATATCGACG,3.3 log2 normalized fluorescence
13,CCGGCTTGCACGTGGTATTAATAGCTAAGATTACTATATCGACG,3.31 log2 normalized fluorescence
14,CCGGCTGAAGGATTGTATTAATAGCTAAGATTACTATATCGACG,-0.589 log2 normalized fluorescence
15,CCGGCTAAGACGTGGTATTAATAGCTAAGATTACTATATCGACG,1.75 log2 normalized fluorescence
16,CCGGCTTGCACTTGGTATTAATAGCTAAGATTACTATATCGACG,0.423 log2 normalized fluorescence
17,CCGGCGAACATGTGGTATTAATAGCTAAGATTACTATATCGACG,3.2 log2 normalized fluorescence
18,CCGGCTGATCCTACGTATTAATAGCTAAGATTACTATATCGACG,-0.737 log2 normalized fluorescence
19,CCGGCTGAAAGATGGTATTAATAGCTAAGATTACTATATCGACG,-0.31 log2 normalized fluorescence
20,CCGGCGAGCACGTGGTATTAATAGCTAAGATTACTATATCGACG,3 log2 normalized fluorescence
21,CCGGCTTACATGTGGAATTAATAGCTAAGATTACTATATCGACG,3.25 log2 normalized fluorescence
22,CCGGCCTTCACGTGGTATTAATAGCTAAGATTACTATATCGACG,3.1 log2 normalized fluorescence
23,CCGGCTGACACGTGCCATTAATAGCTAAGATTACTATATCGACG,3 log2 normalized fluorescence
24,CCGGCTGAACCGGCGTATTAATAGCTAAGATTACTATATCGACG,-0.299 log2 normalized fluorescence
25,CCGGCAGACACGATGTATTAATAGCTAAGATTACTATATCGACG,3.02 log2 normalized fluorescence
